The source of these data is ChEMBL document CHEMBL1961873, “Compounds: GSK PKIS; Assays: Nanosyn kinase panel” (2012).

Usually inhibition stands for the change of the read-out against control, counted positive when it falls.

Assay [1] addresses Sphingosine kinase 1 (Homo sapiens) (UniProt Q9NYA1). Conditions: at 1 µM.
Assay [2] deals with T1, Sphingosine kinase 2 (Homo sapiens) (UniProt Q9NRA0).
T1 sequence (whole entry): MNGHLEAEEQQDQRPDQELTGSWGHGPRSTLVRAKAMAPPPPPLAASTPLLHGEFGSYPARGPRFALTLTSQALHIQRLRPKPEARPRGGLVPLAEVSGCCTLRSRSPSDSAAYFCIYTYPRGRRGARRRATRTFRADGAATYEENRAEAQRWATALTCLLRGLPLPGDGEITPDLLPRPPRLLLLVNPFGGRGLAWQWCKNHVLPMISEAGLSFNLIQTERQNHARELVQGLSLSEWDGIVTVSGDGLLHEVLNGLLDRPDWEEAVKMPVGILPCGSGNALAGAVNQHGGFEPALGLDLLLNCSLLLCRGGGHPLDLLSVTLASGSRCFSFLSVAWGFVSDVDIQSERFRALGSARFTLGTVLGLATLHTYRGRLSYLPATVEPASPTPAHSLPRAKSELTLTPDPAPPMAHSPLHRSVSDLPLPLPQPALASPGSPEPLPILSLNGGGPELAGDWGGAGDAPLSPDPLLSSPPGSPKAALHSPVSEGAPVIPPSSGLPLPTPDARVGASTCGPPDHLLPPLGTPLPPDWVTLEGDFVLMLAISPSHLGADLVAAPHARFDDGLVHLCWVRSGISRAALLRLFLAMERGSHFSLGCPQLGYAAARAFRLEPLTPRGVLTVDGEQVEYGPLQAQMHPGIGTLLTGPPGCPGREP
The settings on record: at 0.1 µM.

In assay [3] the target is T1, Sphingosine kinase 2 (Homo sapiens). Conditions: at 1 µM.
Assay [4] deals with Casein kinase II subunit alpha (Homo sapiens) (UniProt P68400). Conditions: at 0.1 µM.
The target is the same in assay [5]. The settings on record: at 1 µM.
For assay [6], the target named is T2, Inhibitor of nuclear factor kappa-B kinase subunit alpha (Homo sapiens) (UniProt O15111).
T2 sequence (whole entry): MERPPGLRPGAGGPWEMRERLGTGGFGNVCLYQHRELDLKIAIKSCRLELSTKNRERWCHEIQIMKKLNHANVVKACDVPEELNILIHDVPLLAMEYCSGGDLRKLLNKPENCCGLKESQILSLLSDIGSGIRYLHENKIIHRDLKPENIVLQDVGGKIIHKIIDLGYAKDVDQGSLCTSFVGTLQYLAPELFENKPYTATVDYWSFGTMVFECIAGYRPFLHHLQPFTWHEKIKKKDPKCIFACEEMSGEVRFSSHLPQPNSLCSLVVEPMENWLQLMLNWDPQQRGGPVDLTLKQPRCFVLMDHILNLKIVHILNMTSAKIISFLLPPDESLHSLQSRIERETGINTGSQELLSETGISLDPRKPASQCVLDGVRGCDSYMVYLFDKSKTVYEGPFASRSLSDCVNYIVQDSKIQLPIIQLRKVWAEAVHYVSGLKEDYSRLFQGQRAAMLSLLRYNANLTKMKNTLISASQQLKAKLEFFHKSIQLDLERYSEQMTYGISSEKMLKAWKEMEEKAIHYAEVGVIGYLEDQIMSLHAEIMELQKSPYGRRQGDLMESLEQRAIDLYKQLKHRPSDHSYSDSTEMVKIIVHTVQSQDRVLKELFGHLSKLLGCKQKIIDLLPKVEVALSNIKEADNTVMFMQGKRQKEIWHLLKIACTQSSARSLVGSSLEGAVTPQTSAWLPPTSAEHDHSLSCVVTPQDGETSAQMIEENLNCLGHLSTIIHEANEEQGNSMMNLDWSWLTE
Conditions: at 0.1 µM.

Assay [7] has as its target T2, Inhibitor of nuclear factor kappa-B kinase subunit alpha (Homo sapiens). Conditions: at 1 µM.
Assay [8] addresses T3, Inhibitor of nuclear factor kappa-B kinase subunit beta (Homo sapiens) (UniProt O14920).
T3 sequence (whole entry): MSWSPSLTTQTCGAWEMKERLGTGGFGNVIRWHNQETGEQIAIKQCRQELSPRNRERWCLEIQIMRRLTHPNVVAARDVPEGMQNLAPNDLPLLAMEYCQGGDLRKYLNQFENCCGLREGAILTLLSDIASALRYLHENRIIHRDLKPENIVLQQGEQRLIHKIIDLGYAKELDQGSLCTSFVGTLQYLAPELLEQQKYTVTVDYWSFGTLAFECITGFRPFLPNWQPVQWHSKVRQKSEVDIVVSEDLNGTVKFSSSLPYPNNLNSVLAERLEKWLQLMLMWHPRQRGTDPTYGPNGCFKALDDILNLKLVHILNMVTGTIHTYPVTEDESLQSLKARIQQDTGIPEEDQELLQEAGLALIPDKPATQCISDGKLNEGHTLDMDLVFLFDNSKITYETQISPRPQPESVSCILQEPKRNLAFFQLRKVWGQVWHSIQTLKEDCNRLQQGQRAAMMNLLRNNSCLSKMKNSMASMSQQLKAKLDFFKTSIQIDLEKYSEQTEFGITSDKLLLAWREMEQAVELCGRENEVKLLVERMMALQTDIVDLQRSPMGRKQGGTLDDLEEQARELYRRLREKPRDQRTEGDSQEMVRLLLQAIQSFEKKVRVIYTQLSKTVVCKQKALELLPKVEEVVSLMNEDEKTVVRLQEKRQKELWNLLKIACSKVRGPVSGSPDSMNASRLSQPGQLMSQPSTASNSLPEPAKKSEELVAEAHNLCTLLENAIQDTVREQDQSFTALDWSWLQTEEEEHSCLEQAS
Conditions: at 0.1 µM.

Assay [9] deals with T3, Inhibitor of nuclear factor kappa-B kinase subunit beta (Homo sapiens). The settings on record: at 1 µM.
Assay [10] deals with T4, Inhibitor of nuclear factor kappa-B kinase subunit epsilon (Homo sapiens) (UniProt Q14164).
T4 sequence (whole entry): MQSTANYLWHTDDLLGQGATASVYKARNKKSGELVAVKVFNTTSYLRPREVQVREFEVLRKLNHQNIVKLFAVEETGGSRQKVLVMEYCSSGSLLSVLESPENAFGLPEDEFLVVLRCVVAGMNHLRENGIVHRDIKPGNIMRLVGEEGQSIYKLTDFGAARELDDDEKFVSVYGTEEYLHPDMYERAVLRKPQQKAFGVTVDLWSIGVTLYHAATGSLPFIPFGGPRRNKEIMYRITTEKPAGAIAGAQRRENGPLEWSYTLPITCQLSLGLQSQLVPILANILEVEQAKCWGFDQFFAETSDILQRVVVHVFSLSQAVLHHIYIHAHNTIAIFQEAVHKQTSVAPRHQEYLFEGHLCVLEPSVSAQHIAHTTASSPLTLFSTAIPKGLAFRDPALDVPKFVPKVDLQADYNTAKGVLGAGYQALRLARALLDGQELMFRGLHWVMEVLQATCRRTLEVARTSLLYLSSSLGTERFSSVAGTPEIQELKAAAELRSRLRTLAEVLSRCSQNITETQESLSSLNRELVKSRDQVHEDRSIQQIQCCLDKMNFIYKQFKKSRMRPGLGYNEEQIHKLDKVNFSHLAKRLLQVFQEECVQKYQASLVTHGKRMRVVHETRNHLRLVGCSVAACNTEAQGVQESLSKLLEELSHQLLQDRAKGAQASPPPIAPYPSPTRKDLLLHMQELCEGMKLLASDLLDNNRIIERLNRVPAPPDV
Conditions: at 0.1 µM.

Sequence of Sphingosine kinase 1 (Homo sapiens) (Q9NYA1 whole entry): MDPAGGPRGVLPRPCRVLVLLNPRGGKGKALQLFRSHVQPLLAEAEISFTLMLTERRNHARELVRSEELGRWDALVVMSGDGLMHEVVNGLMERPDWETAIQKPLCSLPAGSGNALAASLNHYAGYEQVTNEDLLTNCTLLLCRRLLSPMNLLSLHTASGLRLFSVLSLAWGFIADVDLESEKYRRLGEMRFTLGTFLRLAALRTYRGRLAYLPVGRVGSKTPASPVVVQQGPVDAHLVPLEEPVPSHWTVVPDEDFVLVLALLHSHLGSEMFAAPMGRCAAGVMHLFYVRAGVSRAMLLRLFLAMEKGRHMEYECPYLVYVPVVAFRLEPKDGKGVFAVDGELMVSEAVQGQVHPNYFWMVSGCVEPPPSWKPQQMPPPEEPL
Sequence of Casein kinase II subunit alpha (Homo sapiens) (P68400 whole entry, looked up): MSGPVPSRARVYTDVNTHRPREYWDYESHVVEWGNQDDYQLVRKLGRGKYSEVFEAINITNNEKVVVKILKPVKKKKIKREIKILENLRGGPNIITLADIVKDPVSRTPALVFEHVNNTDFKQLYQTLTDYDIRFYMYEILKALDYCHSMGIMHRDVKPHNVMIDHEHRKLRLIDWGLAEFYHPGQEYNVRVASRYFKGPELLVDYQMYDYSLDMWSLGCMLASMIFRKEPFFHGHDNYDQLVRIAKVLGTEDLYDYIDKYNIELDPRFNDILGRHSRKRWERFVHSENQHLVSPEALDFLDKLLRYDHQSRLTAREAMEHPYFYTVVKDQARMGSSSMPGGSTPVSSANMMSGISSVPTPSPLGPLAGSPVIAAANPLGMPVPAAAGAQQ

As for `COc1ccc2c(-c3ccnc(Nc4cccc(OC(F)(F)F)c4)n3)cnn2n1`, the inhibition was -1.74% in assay [1]; 1.81% in assay [2]; -2.35% in assay [3]; 4% in assay [4]; 20% in [5]; 4.59% in [6]. Also, the inhibition was determined as 7.22% in assay [7], 3.15% in [8], 6.88% in [9] and 9.38% in assay [10].
For `Fc1ccc(-c2nn3ncccc3c2-c2ccnc(Nc3ccc4c(c3)OCCO4)n2)cc1`, the inhibition in [1] stood at 0.16%; in [2], 0%; in [3] it was 0.35%; in [4], 2.03%; in [5], 0.07%; in assay [6], 9.88%. Further, the inhibition in assay [7] stood at 7.87%; in assay [8] it was 5.46%; in assay [9], 4.62%; in [10], 5.66%.
For `COc1ccc2[nH]c3c4[nH]c5ccc(OC)cc5c4c4c(c3c2c1)C(=O)NC4=O`, the inhibition in assay [1] is -1.68%; in assay [2], -2.46%; in [3], -0.32%; in assay [4], 6.4%; in assay [5], 15.9%; in [6], 5.28%. Also, the inhibition came to 6.84% in assay [7], 3.54% in assay [8], 4.71% in assay [9] and 13.5% in [10].
Consider `CC(=O)NCc1cccc(C#Cc2cncnc2Nc2ccc(OCc3cccc(F)c3)c(Cl)c2)c1`, for which the inhibition in assay [1] was -1.56%; in assay [2], -0.13%; in assay [3], -2.39%; in assay [4], -0.56%; in assay [5], 1.55%; in [6], -0.42%. In addition, the inhibition in assay [7] was 3.17%; in assay [8] it was -1.42%; in assay [9], 1.29%; in [10], 0.37%.
With `CN(C)CCOc1ccc(-c2nc(-c3ccncc3)c(-c3ccc4c(c3)CC/C4=N\O)[nH]2)cc1`, the inhibition in assay [1] is -0.62%; in assay [2] it was -0.49%; in [3], -0.4%; in assay [4] it was 3.04%; in assay [5], 7.33%; in assay [6], 6.61%. Besides, the inhibition in [7] came out at 7.1%; in [8], 0.93%; in [9], 0.86%; in assay [10] it was 9.22%.
In the case of `O=C(Nc1n[nH]c2cc(-c3ccc(F)cc3)ccc12)C1CC1`, the inhibition in assay [1] is 0.32%; in [2], 0.15%; in assay [3], -0.37%; in assay [4], 2.04%; in assay [5] it was 0.79%; in [6] it was 4.81%. Also, the inhibition in assay [7] was -0.71%; in [8] it was 4.46%; in assay [9] it was 2.08%; in assay [10] it was 4.25%.
Turning to `Nc1nc(-c2cccc(Cl)c2)c(-c2ccc3ncccc3n2)s1`, the inhibition in [1] was -3.27%; in [2] it was 0.78%; in assay [3], 0.1%; in assay [4], 4.99%; in assay [5] it was 15.3%; in [6], 10.6%. For the same compound, the inhibition turned out to be 13.9% in assay [7], 8.18% in assay [8], 7.33% in assay [9] and 9.04% in [10].
For the compound `CC1=C(C(=O)Nc2cc(Cl)c3[nH]ncc3c2)C(c2ccc(C(F)(F)F)cc2)CC(=O)N1` (stereo not given), the inhibition in assay [1] is -1.96%; in assay [2] it was 0.58%; in assay [3], 0.72%; in assay [4], 3.06%; in [5] it was 1.13%; in assay [6] it was 4.43%. Also, the inhibition in [7] came to 4.34%; in [8], 3.26%; in assay [9], 5.73%; in assay [10], 4.64%.
Turning to `NC(=O)c1sc(-n2cnc3ccc(C(F)(F)F)cc32)cc1OCc1ccccc1Br`, the inhibition in [1] was -0.89%; in assay [2], -0.23%; in [3], -0.48%; in [4], 3.45%; in assay [5], 5.66%; in [6] it was 12.5%. For the same compound, the inhibition turned out to be 11.2% in assay [7], 6.41% in [8], 6.44% in [9] and 5.17% in assay [10].
